# Hits are enriched below; roughly 4.3% of the tested compounds scored in any of these assays.
# NR3A LBD binder = modulators (binders) of human NR3A ligand-binding domain; NR3A LBD differential scanning fluorimetry, Tm shift; 0% = protein alone, 100% = glycine-bound protein; Tm shift relative to glycine control, % at 25 µM; actives 2.5% (n = 340,000);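 active = melting temperature shift of at least 10% of the positive control shift, at one fixed dose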
# HGIII-sPLA2 inh = Blocks human group III sPLA2 activity; QFRET BODIPY PC-A2 liposome hydrolysis, fluorescence; inhibition, % at 12.2 µM; actives 0.56% (n = 370,000); AID 743126;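 active = inhibition above mean plus 3 SD of compounds lying within the high and low control bounds, cut at about 19% in these data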
# Target sequence (Q9NZ20 whole entry, looked up): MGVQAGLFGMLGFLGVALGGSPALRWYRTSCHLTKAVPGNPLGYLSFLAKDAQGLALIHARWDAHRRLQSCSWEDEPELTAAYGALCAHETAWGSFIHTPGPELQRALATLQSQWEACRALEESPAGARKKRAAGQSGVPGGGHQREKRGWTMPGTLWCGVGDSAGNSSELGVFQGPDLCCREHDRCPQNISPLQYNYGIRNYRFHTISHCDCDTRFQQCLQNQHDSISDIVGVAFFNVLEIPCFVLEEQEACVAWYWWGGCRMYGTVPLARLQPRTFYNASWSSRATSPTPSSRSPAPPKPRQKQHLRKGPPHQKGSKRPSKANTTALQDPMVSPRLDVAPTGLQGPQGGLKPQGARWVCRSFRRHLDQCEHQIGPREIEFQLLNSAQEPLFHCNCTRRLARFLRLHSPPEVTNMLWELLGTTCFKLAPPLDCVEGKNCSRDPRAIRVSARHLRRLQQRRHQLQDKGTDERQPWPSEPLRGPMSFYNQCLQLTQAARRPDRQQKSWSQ
# ADAM10 inh = inhibitors of human ADAM10 | actives 0.62% (n = 370,000) | recombinant ADAM10, EDANS/DABCYL FRET peptide cleavage, 3 h | AID 720582 | inhibition, % at 7 µM;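 active = inhibition above a per-campaign cutoff equal to the mean of compounds falling between control-based bounds plus 3 SD, cut at about 20% in these data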
# ADAM17 inh = inhibits human ADAM17. recombinant ADAM17, EDANS/DABCYL FRET peptide cleavage. inhibition, % at 6.95 µM. actives 0.83% (n = 370,000). AID 720648;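 active = inhibition above the mean of compounds lying between control limits plus 3 SD, set per campaign, cut at about 8.5% in these data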
# FAS-TE inh = FAS thioesterase (human) inhibition; P49327; recombinant FAS-TE, OMFH fluorogenic substrate, fluorescence endpoint; inhibition, % at 15 µM; actives 0.67% (n = 360,000);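 active = compounds whose normalised, plate-corrected inhibition of enzyme fluorescence in the single-dose primary screen is 50% or more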
# Numbers stand for hits; 0 = inactive; - = no result given.
SMILES,NR3A LBD binder,HGIII-sPLA2 inh,ADAM10 inh,ADAM17 inh,FAS-TE inh
COC(=O)c1ccc(NC(=S)NCC2CC2)cc1,0,0,0,0,0
O=S(=O)(Nc1nc2ccccc2nc1N1CCN(c2ccccc2F)CC1)c1ccc(Cl)cc1,21,0,0,0,0
O=C(CCCl)NC1CCCCN(Cc2ccc(OC(F)(F)F)cc2)C1=O (configuration not stated),-,0,0,0,-
COC(=O)c1ccc(NC(=S)Nc2ccc(O)cc2)cc1,20,0,0,0,0
CCCN(CCC)Cc1c(C(=O)N/N=C/c2ccoc2)nnn1-c1nonc1N,0,0,0,0,0
CCOc1ccc(-n2c(SCC(=O)Nc3ccc(S(=O)(=O)Nc4cc(C)nc(C)n4)cc3)nnc2-c2cccc(C)c2)cc1,-,0,0,0,-
S=C(NCc1ccncc1)Nc1ccc(Cl)c(Cl)c1,0,0,0,0,0
O=C(Nc1ccccc1)Nc1sccc1-c1nc2ccccc2s1,21.5,0,0,0,0
O=C(NNC(=S)Nc1cccc(C(F)(F)F)c1)c1ccc(Cl)cc1Cl,20,0,0,0,0
Cc1nc2c(OCCC3CCCCC3)cccn2c1N(C)C(=O)CCC1CCCC1,-,0,0,0,0
O=C(Nc1ccc(OC(F)(F)F)cc1)Nc1c(-c2ccccc2)nc2ncccn12,-,0,0,0,-
COC(=O)[C@@H]1C[C@@]2(c3ccccc3)c3ccccc3N(S(=O)(=O)c3ccccc3)[C@H]2N1C(=O)CNC/C=C(\C)CCC=C(C)C,-,0,0,0,-
COc1ccc(/C(O)=C2\C(=O)C(=O)N(c3cc(C)on3)C2c2cccc(OC)c2OC)cc1C (configuration not stated),0,0,0,0,0
CCOCCOc1cc(NCc2ccccc2)c2ncn(C(C)C)c2c1,0,0,0,0,0
COC(=O)[C@]12C[C@H](CC(=O)NCc3ccccc3)C(=O)N(CCc3ccc(OC)c(OC)c3)C1=C[C@H](C1CCCC1)O[C@@H]2C,-,0,0,0,-
CCCCCCCCCS(=O)(=O)N/N=C/c1cccc([N+](=O)[O-])c1,18,0,0,0,0
COc1ccc(N2CCN(CCNS(=O)(=O)c3ccc(F)cc3)CC2)cc1,-,0,0,0,-
O=C(N/N=C/c1ccc2c(c1)OCO2)c1ccc(NC(=O)c2ccc(F)cc2)cc1,18.9,0,0,0,0
CCOC(=O)[C@]12CCCCC/C=C\1N(Cc1ccc(OC)cc1)C(=O)[C@H]2CC(=O)NCCc1ccccc1OC,-,0,0,0,-
NS(=O)(=O)c1ccc(N2N=C(c3ccccc3)CC2c2cccc(Cl)c2)cc1 (configuration not stated),24.1,0,0,0,0
COc1cc(/C=C2/C(=O)ON=C2C)cc(Cl)c1O,26,0,0,0,0
CCC(C(=O)NCc1ccco1)N(C(=O)CNS(=O)(=O)c1ccccc1)C1CCCCC1 (configuration not stated),0,0,0,0,0
Cc1ccc(C(=O)N/N=C\c2ccc(-c3ccc(Cl)c(Cl)c3)o2)cn1,12,0,0,0,0
COC(=O)[C@H](C(C)C)N1CCc2nnn(CC3CCCCC3)c2-c2ccccc2S1(=O)=O,-,0,0,0,-
N/C(=N\c1nc2ccccc2o1)NC(=O)/C=C/c1ccccc1,22,0,0,0,0
SMILES,NR3A LBD binder,HGIII-sPLA2 inh,ADAM10 inh,ADAM17 inh,FAS-TE inh
COc1ccc(-c2cc(C(=O)Nc3cc(OC)cc(C(=O)Nc4cccc(C(F)(F)F)c4)c3)[nH]n2)cc1,29.1,0,0,0,0
CC(C)(O)C(=O)NNC(=S)Nc1cccc(C(F)(F)F)c1,0,0,0,0,0
CCN1C(=O)[C@H]2[C@@H](c3ccc(C)cc3)N3C(=O)N(c4cccc(Cl)c4)C(=O)[C@@]3(CC(C)C)[C@H]2C1=O,0,0,0,0,0
O=C1[C@H]2C[C@@]3(n4ccc5ccccc54)c4ccccc4N(S(=O)(=O)c4ccccc4)[C@H]3N2C(=O)CN1Cc1ccccc1,-,0,0,0,-
O=C(OC1CC2CCC(C1)[N+]21CCCC1)C(O)(c1ccccc1)c1ccccc1 (configuration not stated),-,0,0,0,-
COc1ccc(S(=O)(=O)N(C)C[C@H]2Oc3c(NC(=O)Nc4ccccc4)cccc3C(=O)N([C@H](C)CO)C[C@@H]2C)cc1,0,0,0,0,0
Cc1cc(Nc2ccc(F)c(F)c2)nc(-c2ccccc2O)n1,23,0,0,0,0
Cc1nc(N2CCN(C(=O)C3CCCCC3)CC2)c2c3c(sc2n1)CCCC3,-,0,0,0,-
CCOc1ccc(NC(=O)c2ccc(NC(=O)c3ccc(NC(N)=O)cc3)cc2)cc1,26.8,0,0,0,0
COc1ccc(CCNCC(=O)Nc2ccc(C(=O)N3CCCCC3)cc2)cc1,20,0,0,0,0
CN(C)c1ccc(-c2n[nH]c(=S)n2-c2ccccc2)cc1,0,0,0,0,0

# Compound activity deposited in PubChem BioAssay by several laboratories.
